Test systems include T-47D breast; BT-549 breast; MDA-MB-435 melanoma; SW-620 colon; MCF7 breast; HCT-116 colon; HCC-2998 colon; KM12 colon.
Common to all, as to assay: NCI-60 one-dose screen, 48 h (100 = growth as untreated, 0 = no growth, -100 = all killed)
Common to all, as to conditions: 10 µM unless noted

This is part of a sample that, as a whole, favours compounds with a hit. Of some 83,000 tested, about 20% had one in any assay.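 A percent growth of 40 corresponds to 60% growth inhibition; 0 means no net growth; -100 means all cells died. Active threshold: below 10.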 A number with no mark means an inactive call. Active and inactive are the calls of the source.

Take `Cc1ccc(Cc2ccc(C)cc2)cc1`: the growth was 101% in the assay on T-47D breast; 91.2% in the assay with BT-549 breast; 97.5% in the assay with MDA-MB-435 melanoma; 102% with SW-620 colon; 99.4% in the assay with MCF7 breast; 107% with HCT-116 colon. The results for the growth with HCC-2998 colon and in the assay on KM12 colon were 100% and 99.4%, respectively.
Take `CCN(CC)CCN1CNC(=S)NC1`: the growth in the assay on T-47D breast was 94.5%; in the assay on BT-549 breast, 102%; with MDA-MB-435 melanoma, 109%; with SW-620 colon, 107%; in the assay on MCF7 breast, 98.4%; in the assay with HCT-116 colon it was 103%. The growth with HCC-2998 colon was 109%; in the assay with KM12 colon, 98.7%.
For `O=C1CSc2ccccc2N1`, the growth in the assay with T-47D breast is 107%; in the assay with BT-549 breast, 117%; in the assay with MDA-MB-435 melanoma, 108%; with SW-620 colon, 99.2%; in the assay on MCF7 breast, 98.5%; in the assay with HCT-116 colon, 111%. For the same compound, the growth is 99.6% with HCC-2998 colon and 109% in the assay on KM12 colon.
`O=S(Cc1ccccc1)/C(=C/NC(=S)Nc1cc(Cl)ccc1Cl)c1ccccc1` (centres undefined): the growth with T-47D breast was 104%; in the assay with BT-549 breast, 96.5%; in the assay with MDA-MB-435 melanoma, 108%; with SW-620 colon, 107%; with MCF7 breast, 96.9%; in the assay on HCT-116 colon, 109%. For the same compound, the growth is 103% with HCC-2998 colon and 100% with KM12 colon.
With `CCC(C)C1CCC(O)CC1` (centres undefined), the growth with T-47D breast was 104%; in the assay with BT-549 breast, 98.5%; in the assay with MDA-MB-435 melanoma, 103%; with SW-620 colon, 107%; with MCF7 breast, 100%; with HCT-116 colon it was 101%. Besides, the growth in the assay on HCC-2998 colon was 107%; with KM12 colon, 105%.
For the compound `CC(c1ccccc1)N1C(=O)CSC1=S` (centres undefined), the growth was 63.4% with T-47D breast; 32.9% in the assay on BT-549 breast; -8.13% (active) with MDA-MB-435 melanoma; 17.6% with SW-620 colon; 6.61% (active) in the assay on MCF7 breast; 5.85% (active) in the assay with HCT-116 colon. Moreover, the growth is 53.2% in the assay on HCC-2998 colon and -38.3% (active) with KM12 colon.
For `OCCNc1ccccc1`, the growth is 98.7% in the assay on T-47D breast; 97.4% in the assay with BT-549 breast; 107% in the assay with MDA-MB-435 melanoma; 108% in the assay on SW-620 colon; 97.1% in the assay with MCF7 breast; 89.9% in the assay on HCT-116 colon. Besides, the growth was 105% in the assay on HCC-2998 colon and 101% in the assay on KM12 colon.
As for `CNc1ccccc1C(=O)N/N=C/C=C/c1ccccc1`, the growth in the assay on T-47D breast is 29.5%; with BT-549 breast it was 47.3%; with MDA-MB-435 melanoma, -43.1% (active); with SW-620 colon, 20.2%; with MCF7 breast it was 12.2%; in the assay on HCT-116 colon, 21.6%. Further, the growth with HCC-2998 colon is 42.2%; with KM12 colon, 22.2%.
`O=CNCCc1ccccc1`: the growth in the assay on T-47D breast was 101%; with BT-549 breast, 96.5%; in the assay with MDA-MB-435 melanoma, 102%; in the assay with SW-620 colon, 113%; in the assay with MCF7 breast, 95.3%; in the assay with HCT-116 colon it was 102%. The growth in the assay with HCC-2998 colon is 122%; in the assay with KM12 colon, 131%.
Regarding `N#Cc1ccc(OC(=O)Nc2cc(Cl)cc(Cl)c2)cc1`, the growth in the assay with T-47D breast is -12.2% [100 µM] (active); in the assay with BT-549 breast, -27.1% [100 µM] (active); in the assay on MDA-MB-435 melanoma, -9.08% [100 µM] (active); in the assay on SW-620 colon, 4.92% [100 µM] (active); with MCF7 breast, -25.7% [100 µM] (active); with HCT-116 colon, -62.7% [100 µM] (active). Also, the results for the growth with HCC-2998 colon and in the assay on KM12 colon were -8.43% [100 µM] (active) and -15% [100 µM] (active), respectively.
As to `Cn1c(=O)c2[nH]c(CC(=O)O)nc2n(C)c1=O`, the growth was 102% in the assay on T-47D breast; 107% with BT-549 breast; 112% in the assay with MDA-MB-435 melanoma; 108% in the assay with SW-620 colon; 101% in the assay on MCF7 breast; 104% in the assay with HCT-116 colon. Further, the growth in the assay on HCC-2998 colon was 101%; in the assay with KM12 colon, 105%.
`CCN(CC)CCOC(=O)Nc1c(C(C)C)cccc1C(C)C`: the growth with T-47D breast is 103%; with BT-549 breast it was 117%; in the assay on MDA-MB-435 melanoma it was 102%; in the assay on SW-620 colon it was 118%; in the assay on MCF7 breast, 101%; in the assay on HCT-116 colon it was 101%. The growth with HCC-2998 colon is 114%; in the assay with KM12 colon, 105%.
On to `COc1cccc(N=CNc2cccc(OC)c2)c1`, for which the growth was 92% in the assay on T-47D breast; 101% in the assay with BT-549 breast; 102% in the assay with MDA-MB-435 melanoma; 98.5% in the assay on SW-620 colon; 92.2% with MCF7 breast; 92.2% with HCT-116 colon. Also, the growth is 98.9% with HCC-2998 colon and 87.8% with KM12 colon.
For `CCC1CCC(C)NC1` (centres undefined), the growth in the assay with T-47D breast was 106%; with BT-549 breast, 101%; in the assay with MDA-MB-435 melanoma, 104%; in the assay on SW-620 colon, 96.9%; in the assay on MCF7 breast it was 95%; in the assay with HCT-116 colon it was 98.8%. Further, the growth with HCC-2998 colon is 106%; with KM12 colon it was 97.6%.
On to `O=Cc1ccc(F)cc1`, for which the growth in the assay with T-47D breast was 94.6%; with BT-549 breast, 100%; with MDA-MB-435 melanoma, 97.9%; in the assay on SW-620 colon it was 92.8%; in the assay on MCF7 breast, 92.6%; with HCT-116 colon it was 101%. Further, the values for the growth with HCC-2998 colon and with KM12 colon were 104% and 109%, respectively.
For `c1cc(CNCCNCc2ccncc2)ccn1`, the growth is 91.4% in the assay on T-47D breast; 117% in the assay on BT-549 breast; 112% in the assay with MDA-MB-435 melanoma; 105% in the assay with SW-620 colon; 100% in the assay with MCF7 breast; 95.2% in the assay with HCT-116 colon. Moreover, the figures for the growth with HCC-2998 colon and in the assay with KM12 colon were 102% and 108%, respectively.
As to `O=C(O)Cc1ccc(Cl)cc1`, the growth with T-47D breast was 117%; in the assay on BT-549 breast it was 105%; in the assay on MDA-MB-435 melanoma it was 97.3%; in the assay with SW-620 colon, 111%; with MCF7 breast it was 99.2%; in the assay on HCT-116 colon, 77.4%. In addition, the growth in the assay with HCC-2998 colon is 108%; in the assay with KM12 colon, 113%.
As to `COC(=O)c1ccccc1C(=O)c1c(C)cc(C)cc1C`, the growth in the assay on T-47D breast was 88.8%; with BT-549 breast, 106%; in the assay on MDA-MB-435 melanoma it was 97.6%; in the assay on SW-620 colon, 93.2%; with MCF7 breast, 102%; in the assay on HCT-116 colon it was 99.7%. For the same compound, the growth was 94.4% in the assay with HCC-2998 colon and 102% in the assay on KM12 colon.

(Values after PubChem BioAssay (NCI).)
